Here are results for 35 compounds from PubChem BioAssay (Tox21).

The source made the active and inactive calls. Calls follow the shape of the dose curve; as a rule, active = well fitted curve in the direction sought with a large enough effect in the repeat runs; inconclusive = weak or mixed curves; inactive = flat fitted curve, though single readings scatter.
% is scaled to controls: 0 for no effect and ±100 for the full control effect.

A short description of the first assay: qHTS assay to test for compound auto fluorescence at 535 nm (green) in HEK293 cell free culture (AID 720682). Particulars: cell-free medium, green autofluorescence 485/535 nm, stronger effect = higher value; series mostly up to 91.3 µM. The gist of the method: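 Intrinsic compound fluorescence is measured in culture medium containing 10% FBS, with excitation at 485 nm and detection at 535 nm, referenced to fluorescein.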
On the technique in general: Quantitative high-throughput screening tests each substance at several concentrations.
On to `CC(C)COC(=O)COc1ccc(Cl)cc1Cl`, for which the call was inactive.

As for `O=c1[nH]c(=O)c2[nH]c(=O)[nH]c2[nH]1`, the call was inactive.

For the compound `NS(=O)(=O)c1cc2c(cc1Cl)NC(C(Cl)Cl)NS2(=O)=O` (stereo not given), the activity change was -0.0213% [at 18.6 µM] (inactive).

As for `SCCSCCS`, the call was inactive.

Consider `Cc1cc(C)cc([N+](=O)[O-])c1`, for which the result was inactive.

With `CCCCOC(=O)C(C)OC(=O)CCC` (stereo not given), the compound was called inactive.

As for `CC1=NN(c2ccc(S(=O)(=O)O)cc2)C(=O)C1N=Nc1ccccc1` (stereo not given), the compound was called inactive.

With `O=C(O)c1ccccc1C(=O)Nc1ccc(S(=O)(=O)Nc2nccs2)cc1`, the result was inactive.

As for `FC(F)(F)/C(=N\OCC1OCCO1)c1ccc(Cl)cc1`, the result was inactive.

As for `Nc1ccc(/C=C/c2ccc(N)cc2S(=O)(=O)O)c(S(=O)(=O)O)c1`, the call was inactive.

Turning to `CCOC(=O)CC#N`, the outcome was inactive.

`COc1cc(C=O)ccc1OC(=O)C(C)C`: the call was inactive.

For the compound `CCCOC(=O)CCCCC(=O)OCCC`, the compound was called inactive.

Turning to `OC(CCN1CCCCC1)(c1ccccc1)c1ccccc1`, the compound was classed as inactive.

Take `C[C@H]1O[C@H](O[C@H]2[C@H](O)[C@@H](O)[C@@H](O[C@H]3[C@H](O)[C@@H](O)[C@H](O)O[C@@H]3CO)O[C@@H]2CO)[C@H](O)[C@@H](O)[C@@H]1N[C@H]1C=C(CO)[C@@H](O)[C@H](O)[C@H]1O`: the compound was classed as inactive.

`O=S(=O)(O)CCO`: the compound was classed as inactive.

On to `NCCc1ccn[nH]1`, for which the activity change was 0.0838% [at 18.6 µM] (inactive).

For the compound `CCCCC(CC)C(=O)OC(C)C` (stereo not given), the compound was classed as inactive.

For the compound `CCC(=O)c1ccc(O)cc1`, the compound was classed as inactive.

On to `CCCCCCCCC(=O)OCC`, for which the compound was classed as inactive.

Consider `COc1cc2c3cc1Oc1cc(ccc1O)C[C@@H]1c4c(cc(OC)c(O)c4Oc4ccc(cc4)C[C@@H]3N(C)CC2)CC[N+]1(C)C`, for which the compound was classed as inactive.

As for `CCCCC/C=C/CC(=O)OC`, the compound was classed as inactive.

In the case of `C=CCOc1cc(Cl)ccc1C(=O)NCCN(CC)CC`, the outcome was inactive.

For `CCCCCC1Nc2cc(C(F)(F)F)c(S(N)(=O)=O)cc2S(=O)(=O)N1` (stereo not given), the result was inactive.

Regarding `C[Si]1(C)N[Si](C)(C)N[Si](C)(C)N1`, the compound was classed as inactive.

As for `Cc1oc(=O)oc1CN1CCN(c2cc3c(cc2F)c(=O)c(C(=O)O)c2n3C(C)S2)CC1` (stereo not given), the result was inactive.

Turning to `CCc1nccnc1C`, the call was inactive.

For the compound `Cc1ccccc1C(=O)N1CC/C(=N\OS(=O)(=O)O)c2ccc(Cl)cc21`, the compound was called inactive.

With `COc1cc2c(Nc3ccc(Br)cc3F)ncnc2cc1OCC1CCN(C)CC1`, the outcome was inactive.

Take `CO/N=C(/C(=O)N[C@@H]1C(=O)N2C(C(=O)O)=C(Cn3nnc(C)n3)CS[C@H]12)c1csc(N)n1`: the compound was classed as inactive.

For the compound `Cc1nc(C)nc(N2C[C@@H](C)N(c3ccnc([C@@H](C)O)n3)[C@@H](C)C2)n1`, the call was inactive.

With `CC(=O)N(CC(O)CO)c1c(I)c(C(=O)NCC(O)CO)c(I)c(C(=O)NCC(O)CO)c1I` (stereo not given), the compound was classed as inactive.

As for `O=C(COCCOCCOCC(=O)Nc1c(I)cc(I)c(C(=O)O)c1I)Nc1c(I)cc(I)c(C(=O)O)c1I`, the result was inactive.

As for `C[C@@H]1C[C@H]2[C@@H]3C[C@H](F)C4=CC(=O)C=C[C@]4(C)[C@@]3(F)[C@@H](O)C[C@]2(C)[C@@]1(O)C(=O)CO`, the activity change is 0.0847% [at 18.6 µM] (inactive).

Regarding `C=C[Si](C)(C)O[Si](C)(C)C=C`, the call was inactive.

The nature of another assay: qHTS assay to test for compound auto fluorescence at 590 nm (red) in HEK293 cell free culture (AID 720683). Particulars: cell-free medium autofluorescence, Ex540/Em590 red; series mostly up to 91.3 µM. The method in brief:
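Red-channel autofluorescence of compounds in culture medium (DMEM, 10% FBS), no cells, measured at 540/590 nm. Rose Bengal sodium is the reference fluorophore for equivalence.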
`CC(C)COC(=O)COc1ccc(Cl)cc1Cl`: the call was inactive.

On to `O=c1[nH]c(=O)c2[nH]c(=O)[nH]c2[nH]1`, for which the compound was called inactive.

As for `NS(=O)(=O)c1cc2c(cc1Cl)NC(C(Cl)Cl)NS2(=O)=O` (stereo not given), the fluorescence, % of fluorescent control is 0.0566% [at 18.6 µM] (inactive).

Consider `SCCSCCS`, for which the compound was called inactive.

In the case of `Cc1cc(C)cc([N+](=O)[O-])c1`, the outcome was inactive.

As to `CCCCOC(=O)C(C)OC(=O)CCC` (stereo not given), the compound was classed as inactive.

Turning to `CC1=NN(c2ccc(S(=O)(=O)O)cc2)C(=O)C1N=Nc1ccccc1` (stereo not given), the compound was classed as inactive.

Take `O=C(O)c1ccccc1C(=O)Nc1ccc(S(=O)(=O)Nc2nccs2)cc1`: the result was inactive.

Turning to `FC(F)(F)/C(=N\OCC1OCCO1)c1ccc(Cl)cc1`, the compound was classed as inactive.

`Nc1ccc(/C=C/c2ccc(N)cc2S(=O)(=O)O)c(S(=O)(=O)O)c1`: the compound was called inactive.

As for `CCOC(=O)CC#N`, the outcome was inactive.

On to `COc1cc(C=O)ccc1OC(=O)C(C)C`, for which the call was inactive.

`CCCOC(=O)CCCCC(=O)OCCC`: the compound was called inactive.

Regarding `OC(CCN1CCCCC1)(c1ccccc1)c1ccccc1`, the result was inactive.

Consider `C[C@H]1O[C@H](O[C@H]2[C@H](O)[C@@H](O)[C@@H](O[C@H]3[C@H](O)[C@@H](O)[C@H](O)O[C@@H]3CO)O[C@@H]2CO)[C@H](O)[C@@H](O)[C@@H]1N[C@H]1C=C(CO)[C@@H](O)[C@H](O)[C@H]1O`, for which the compound was classed as inactive.

For `O=S(=O)(O)CCO`, the compound was called inactive.

As to `NCCc1ccn[nH]1`, the fluorescence, % of fluorescent control was -0.0073% [at 18.6 µM] (inactive).

For `CCCCC(CC)C(=O)OC(C)C` (stereo not given), the compound was classed as inactive.

As for `CCC(=O)c1ccc(O)cc1`, the call was inactive.

As for `CCCCCCCCC(=O)OCC`, the result was inactive.

As for `COc1cc2c3cc1Oc1cc(ccc1O)C[C@@H]1c4c(cc(OC)c(O)c4Oc4ccc(cc4)C[C@@H]3N(C)CC2)CC[N+]1(C)C`, the compound was called inactive.

Turning to `CCCCC/C=C/CC(=O)OC`, the compound was called inactive.

For the compound `C=CCOc1cc(Cl)ccc1C(=O)NCCN(CC)CC`, the call was inactive.

As for `CCCCCC1Nc2cc(C(F)(F)F)c(S(N)(=O)=O)cc2S(=O)(=O)N1` (stereo not given), the call was inactive.

`C[Si]1(C)N[Si](C)(C)N[Si](C)(C)N1`: the outcome was inactive.

Consider `Cc1oc(=O)oc1CN1CCN(c2cc3c(cc2F)c(=O)c(C(=O)O)c2n3C(C)S2)CC1` (stereo not given), for which the result was inactive.

As to `CCc1nccnc1C`, the call was inactive.

For the compound `Cc1ccccc1C(=O)N1CC/C(=N\OS(=O)(=O)O)c2ccc(Cl)cc21`, the call was inactive.

Take `COc1cc2c(Nc3ccc(Br)cc3F)ncnc2cc1OCC1CCN(C)CC1`: the outcome was inactive.

For the compound `CO/N=C(/C(=O)N[C@@H]1C(=O)N2C(C(=O)O)=C(Cn3nnc(C)n3)CS[C@H]12)c1csc(N)n1`, the compound was classed as inactive.

On to `Cc1nc(C)nc(N2C[C@@H](C)N(c3ccnc([C@@H](C)O)n3)[C@@H](C)C2)n1`, for which the outcome was inactive.

Turning to `CC(=O)N(CC(O)CO)c1c(I)c(C(=O)NCC(O)CO)c(I)c(C(=O)NCC(O)CO)c1I` (stereo not given), the call was inactive.

Take `O=C(COCCOCCOCC(=O)Nc1c(I)cc(I)c(C(=O)O)c1I)Nc1c(I)cc(I)c(C(=O)O)c1I`: the outcome was inactive.

Consider `C[C@@H]1C[C@H]2[C@@H]3C[C@H](F)C4=CC(=O)C=C[C@]4(C)[C@@]3(F)[C@@H](O)C[C@]2(C)[C@@]1(O)C(=O)CO`, for which the fluorescence, % of fluorescent control was -0.0134% [at 18.6 µM] (inactive).

For the compound `C=C[Si](C)(C)O[Si](C)(C)C=C`, the call was inactive.
